Measured values taken from article PMC7862700, “An all-to-all approach to the identification of sequence-specific readers for epigenetic DNA modifications on cytosine”.

Assays:
Test in all cases: DAPPL (digital affinity profiling via proximity ligation, sequencing); 10 mM Tris-HCl pH 7.5, 50 mM NaCl, 1 mM DTT, 4% glycerol, room temperature, 30 min; GST-TFs on glutathione beads, 16-mer random dsDNA library, 0.1% formaldehyde crosslink after washing; high values mean tight binding
Details in all cases: protein: recombinant; tags: N-terminal GST; dsDNA, one strand shown
[1] = biological target: T1, FLI1 (Homo sapiens, UniProt Q01543 1-452)
T1 sequence: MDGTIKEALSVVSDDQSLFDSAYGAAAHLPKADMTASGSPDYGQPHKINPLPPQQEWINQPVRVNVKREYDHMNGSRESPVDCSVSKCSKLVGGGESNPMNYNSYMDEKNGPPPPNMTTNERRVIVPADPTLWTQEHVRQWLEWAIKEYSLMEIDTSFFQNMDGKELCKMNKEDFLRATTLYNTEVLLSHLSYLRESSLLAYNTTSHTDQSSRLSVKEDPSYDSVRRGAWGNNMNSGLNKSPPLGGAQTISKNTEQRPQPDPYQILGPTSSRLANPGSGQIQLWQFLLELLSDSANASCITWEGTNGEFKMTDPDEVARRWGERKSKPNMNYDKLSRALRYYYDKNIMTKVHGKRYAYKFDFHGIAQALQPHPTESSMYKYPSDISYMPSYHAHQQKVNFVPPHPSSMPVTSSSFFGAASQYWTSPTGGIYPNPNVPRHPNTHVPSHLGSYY
In short: (§1)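 Pools were built from human transcription factors expressed in yeast as GST fusions, captured on glutathione beads and DNA-barcoded, along with a tag-only sample. Incubation with 200 nmole of a 16-mer random double-stranded DNA library lasted 30 min at room temperature in Tris/NaCl/DTT/glycerol buffer, and was followed by washing, 0.1% formaldehyde crosslinking, proximity ligation, PCR amplification and Illumina NextSeq500 sequencing. Binding signal is the quotient of each hexamer's read frequency for a factor and its frequency for the tag-only sample.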

[2] = biological target: T2, ELK1 (Homo sapiens, UniProt P19419 1-428)
T2 sequence: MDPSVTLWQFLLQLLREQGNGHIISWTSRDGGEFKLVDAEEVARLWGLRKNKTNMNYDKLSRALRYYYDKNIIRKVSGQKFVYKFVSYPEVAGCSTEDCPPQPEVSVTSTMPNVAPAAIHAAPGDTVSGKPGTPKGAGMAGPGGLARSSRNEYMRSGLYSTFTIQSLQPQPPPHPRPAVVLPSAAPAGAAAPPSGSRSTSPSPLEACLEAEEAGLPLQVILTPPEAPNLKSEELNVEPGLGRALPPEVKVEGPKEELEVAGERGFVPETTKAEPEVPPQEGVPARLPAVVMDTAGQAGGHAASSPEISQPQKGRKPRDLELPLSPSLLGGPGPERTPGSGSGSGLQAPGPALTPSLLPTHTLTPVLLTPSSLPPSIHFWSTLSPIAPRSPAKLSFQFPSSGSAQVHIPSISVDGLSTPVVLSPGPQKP
In short: as §1

[3] = biological target: T3, GABPA (Homo sapiens, UniProt Q06546 1-454)
T3 sequence: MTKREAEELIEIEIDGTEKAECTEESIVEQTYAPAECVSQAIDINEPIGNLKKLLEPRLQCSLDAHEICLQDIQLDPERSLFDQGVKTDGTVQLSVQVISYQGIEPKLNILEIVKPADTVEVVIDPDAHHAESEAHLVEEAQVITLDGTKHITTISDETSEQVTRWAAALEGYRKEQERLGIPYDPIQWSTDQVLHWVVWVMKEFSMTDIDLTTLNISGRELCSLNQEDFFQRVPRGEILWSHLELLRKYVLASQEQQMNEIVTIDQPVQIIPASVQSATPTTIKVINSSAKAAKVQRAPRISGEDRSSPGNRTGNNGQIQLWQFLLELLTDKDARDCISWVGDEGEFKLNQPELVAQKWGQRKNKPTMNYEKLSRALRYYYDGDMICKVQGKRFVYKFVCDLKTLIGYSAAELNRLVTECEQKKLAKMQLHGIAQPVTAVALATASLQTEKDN
In short: as §1

[4] = biological target: T4, ERG (Homo sapiens, UniProt P11308 1-479)
T4 sequence: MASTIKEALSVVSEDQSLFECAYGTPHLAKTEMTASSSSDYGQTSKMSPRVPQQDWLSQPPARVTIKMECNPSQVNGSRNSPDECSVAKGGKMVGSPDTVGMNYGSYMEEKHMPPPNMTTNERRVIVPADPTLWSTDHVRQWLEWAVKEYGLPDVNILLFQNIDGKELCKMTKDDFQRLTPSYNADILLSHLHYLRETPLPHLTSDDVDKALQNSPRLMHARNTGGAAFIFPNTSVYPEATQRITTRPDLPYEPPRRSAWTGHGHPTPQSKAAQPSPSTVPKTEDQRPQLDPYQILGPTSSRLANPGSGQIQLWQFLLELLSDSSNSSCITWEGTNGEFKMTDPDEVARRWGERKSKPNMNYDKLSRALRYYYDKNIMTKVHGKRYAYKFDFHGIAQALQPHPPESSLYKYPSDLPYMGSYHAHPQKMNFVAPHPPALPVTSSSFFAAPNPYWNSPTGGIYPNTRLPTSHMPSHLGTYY
In short: as §1

[5] = biological target: ELF1 (Homo sapiens, UniProt P32519 1-619)
In short: as §1

[6] = biological target: T5, EHF (Homo sapiens, UniProt Q9NZC4 1-300)
T5 sequence: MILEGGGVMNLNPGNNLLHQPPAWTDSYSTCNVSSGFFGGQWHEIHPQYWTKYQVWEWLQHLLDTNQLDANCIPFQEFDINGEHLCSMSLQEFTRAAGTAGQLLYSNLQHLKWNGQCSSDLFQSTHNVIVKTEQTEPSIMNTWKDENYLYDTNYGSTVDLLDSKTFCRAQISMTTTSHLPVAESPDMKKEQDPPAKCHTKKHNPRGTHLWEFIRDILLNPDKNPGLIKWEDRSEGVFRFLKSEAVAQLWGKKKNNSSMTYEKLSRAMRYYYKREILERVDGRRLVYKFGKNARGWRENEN
In short: as §1

[7] = biological target: SPI1 (Homo sapiens, UniProt P17947 1-270)
In short: as §1

[8] = biological target: SPIB (Homo sapiens, UniProt Q01892 1-262)
In short: as §1

[9] = biological target: T6, ELK3 (Homo sapiens, UniProt P41970 1-407)
T6 sequence: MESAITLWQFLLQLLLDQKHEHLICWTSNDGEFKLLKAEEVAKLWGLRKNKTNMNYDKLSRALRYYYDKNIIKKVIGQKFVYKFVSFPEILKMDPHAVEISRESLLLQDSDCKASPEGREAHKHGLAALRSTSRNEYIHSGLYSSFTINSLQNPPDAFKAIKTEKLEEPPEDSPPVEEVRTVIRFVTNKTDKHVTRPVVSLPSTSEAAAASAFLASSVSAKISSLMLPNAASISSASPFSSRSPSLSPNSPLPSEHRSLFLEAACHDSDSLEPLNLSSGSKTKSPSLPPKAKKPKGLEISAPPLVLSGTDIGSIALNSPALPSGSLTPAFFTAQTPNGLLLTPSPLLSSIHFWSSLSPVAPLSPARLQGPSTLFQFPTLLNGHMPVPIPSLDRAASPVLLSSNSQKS
In short: as §1

[10] = biological target: ETV5 (Homo sapiens, UniProt P41161 1-510)
In short: as §1

Sequence of ETV5 (P41161 whole entry): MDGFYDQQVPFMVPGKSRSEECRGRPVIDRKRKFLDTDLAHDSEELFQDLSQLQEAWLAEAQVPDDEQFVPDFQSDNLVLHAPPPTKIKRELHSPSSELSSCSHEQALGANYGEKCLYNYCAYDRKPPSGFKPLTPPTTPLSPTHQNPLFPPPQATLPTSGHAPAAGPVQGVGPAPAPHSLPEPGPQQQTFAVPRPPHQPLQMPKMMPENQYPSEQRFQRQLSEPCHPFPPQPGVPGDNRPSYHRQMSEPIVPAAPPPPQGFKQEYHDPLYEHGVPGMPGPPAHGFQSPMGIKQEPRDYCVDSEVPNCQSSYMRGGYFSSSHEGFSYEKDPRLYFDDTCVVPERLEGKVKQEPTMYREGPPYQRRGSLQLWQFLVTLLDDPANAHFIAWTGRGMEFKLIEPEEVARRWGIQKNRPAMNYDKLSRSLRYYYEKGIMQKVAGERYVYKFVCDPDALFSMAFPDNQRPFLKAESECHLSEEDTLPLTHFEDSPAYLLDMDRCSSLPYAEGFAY
Sequence of ELF1 (P32519 whole entry): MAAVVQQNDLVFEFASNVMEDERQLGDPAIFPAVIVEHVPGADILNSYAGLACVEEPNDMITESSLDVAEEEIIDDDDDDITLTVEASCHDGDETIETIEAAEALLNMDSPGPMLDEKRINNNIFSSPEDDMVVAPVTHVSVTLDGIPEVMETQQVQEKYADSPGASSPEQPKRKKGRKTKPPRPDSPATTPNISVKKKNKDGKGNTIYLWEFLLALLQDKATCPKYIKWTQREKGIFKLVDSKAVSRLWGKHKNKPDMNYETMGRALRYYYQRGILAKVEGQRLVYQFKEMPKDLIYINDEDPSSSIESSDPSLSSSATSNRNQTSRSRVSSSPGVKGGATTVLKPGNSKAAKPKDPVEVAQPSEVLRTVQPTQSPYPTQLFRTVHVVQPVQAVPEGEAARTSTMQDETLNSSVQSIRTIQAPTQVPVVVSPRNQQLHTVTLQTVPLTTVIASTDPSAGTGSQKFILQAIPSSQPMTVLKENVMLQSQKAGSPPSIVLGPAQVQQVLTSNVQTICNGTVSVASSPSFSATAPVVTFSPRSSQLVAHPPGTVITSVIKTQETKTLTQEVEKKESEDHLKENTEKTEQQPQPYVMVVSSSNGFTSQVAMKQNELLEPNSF
Sequence of SPIB (Q01892 whole entry): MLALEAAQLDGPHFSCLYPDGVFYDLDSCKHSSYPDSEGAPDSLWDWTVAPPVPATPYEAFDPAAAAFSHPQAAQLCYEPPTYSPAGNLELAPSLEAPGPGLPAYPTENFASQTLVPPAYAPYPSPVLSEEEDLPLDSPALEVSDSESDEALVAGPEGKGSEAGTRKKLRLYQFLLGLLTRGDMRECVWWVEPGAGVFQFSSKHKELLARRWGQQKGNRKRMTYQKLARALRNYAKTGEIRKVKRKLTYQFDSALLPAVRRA

GCTATC
binding signal [1]: 1.07 fold enrichment (6-mer frequency, TF over GST control)
binding signal [2]: 1.07 fold enrichment (6-mer frequency, TF over GST control)
binding signal [3]: 1.1 fold enrichment (6-mer frequency, TF over GST control)
binding signal [4]: 1.13 fold enrichment (6-mer frequency, TF over GST control)
binding signal [5]: 1.14 fold enrichment (6-mer frequency, TF over GST control)
binding signal [6]: 1.14 fold enrichment (6-mer frequency, TF over GST control)
binding signal [7]: 1.12 fold enrichment (6-mer frequency, TF over GST control)
binding signal [8]: 1.1 fold enrichment (6-mer frequency, TF over GST control)
binding signal [9]: 1.12 fold enrichment (6-mer frequency, TF over GST control)
binding signal [10]: 1.09 fold enrichment (6-mer frequency, TF over GST control)
